Out of some 52,000 compounds screened, about 4,300 (8.3%) were called active. No stated cut-off is given here; in the data, active means survival mostly below about 52% (no sharp cut-off); inactive means mostly above about 56%. What follows is part of a selection rich in actives, with near analogues and random picks from the rest.

This assay has as its system DeltatarO mutant. As to the kind of experiment: growth inhibition of S. aureus wild type versus tarO mutant, primary screen, teichoic acid synthesis inhibitors, RN4220, OD600 (AID 463173). Conditions: OD600, 18 h, active compounds read low, screened at 18.75 µg/mL (by protocol).
As to `Cc1oc(-c2cccc(Cl)c2)nc1CSc1nncn2c1cc1occc12`, the survival is 103% (inactive). To `Cc1cc(C)c2c(=O)c3c(oc2c1)C(=O)N(Cc1ccco1)C3c1ccc(F)cc1` (configuration not stated) belongs 53% (inactive); to `CC1CCN(S(=O)(=O)c2ccc3c(ccc(=O)n3CC(=O)NCc3ccc(Cl)cc3)c2)CC1`, 75% (inactive). For the compound `O=C(NCCc1ccc(Cl)cc1)c1ccc2c(c1)N(Cc1ccccc1)CCS2`, the survival was 102% (inactive). Consider `O=C(Nc1ccc(C(F)(F)F)cc1)N1CCC(N2CCCCC2)CC1`, for which the survival is 108% (inactive). Regarding `Cc1ccc(N2CC(C(=O)NCCS(=O)(=O)N3CCN(c4ccc(F)cc4)CC3)CC2=O)cc1` (configuration not stated), the survival is 89% (inactive).

On to `COc1ccc(OC)c(NC(=O)C2CCN(S(=O)(=O)c3ccc(C)cc3)CC2)c1`, for which the survival was 50% (inactive). With `O=C(CSc1nc2ccccc2nc1Cc1ccc(F)cc1)Nc1ccc2c(c1)OCO2` the figure was 52% (active). With `CN(C1CCCCC1)S(=O)(=O)c1ccc(F)c(C(=O)Nc2ccc(C(F)(F)F)cc2)c1` the figure was 83% (inactive); with `Cc1cccc(NC(=O)c2cc(-c3ccc4c(c3)OCCO4)on2)c1`, 69% (inactive); with `CCOC(=O)c1cc(-c2ccccc2)n(CCC(=O)NCCc2cccc(C)c2)c1C`, 58% (inactive). With `COc1ccc(C2c3c(n(C)c4ccccc34)C(=O)N2CC(=O)Nc2cccc(Cl)c2)cc1` (configuration not stated), the survival is 80% (inactive). To `COc1ccc(N2CCN(C(=O)C(C)n3c(=O)cc(C(F)(F)F)c4c(C)nn(C)c43)CC2)cc1` (configuration not stated) belongs 97% (inactive). To `Cc1ccc(NC(=O)COc2ccc3oc4c(c3c2)CCCC4)cc1C` belongs 70% (inactive); to `COc1ccc(NC(=O)CC2SC(=Nc3ccccc3)N(CCO)C2=O)cc1` (configuration not stated), 95% (inactive); to `Clc1cccc(-n2ncc3c(N4CCC(Cc5ccccc5)CC4)ncnc32)c1`, 83% (inactive). With `CCOc1cc(/C=C(\C#N)C(=O)Nc2ccc(OC)cc2)ccc1OCc1cc(=O)n2nc(CC)sc2n1` the figure was 55% (active). Take `Cc1n[nH]c(C)c1S(=O)(=O)N(CC(=O)Nc1ccc(C(F)(F)F)cc1)c1ccc(C(C)C)cc1`: the survival is 46% (active). Consider `CCOC(=O)CNS(=O)(=O)c1cc(-c2nnc(Nc3cccc(O)c3)c3ccccc23)ccc1C`, for which the survival is 39% (active). To `CCOc1ccc(CNC(=O)CSc2c3c(nc4ccc(Cl)cc24)CCCC3)cc1` belongs 70% (inactive); to `CCC(C)NC(=O)c1sc2nc(C)c(C(=O)Nc3ccc(C)cc3C)c(-c3ccc(NC(C)=O)cc3)c2c1N` (configuration not stated), 88% (inactive).

`COc1ccc(CNC(=O)c2cnn3c(C)c(Cc4ccc(F)cc4)c(C)nc23)cc1`: the survival was 80% (inactive). To `COc1ccc(CNC(=O)C2CCN(S(=O)(=O)c3ccc(F)cc3)CC2)cc1` belongs 71% (inactive); to `COc1ccccc1N1CCN(c2cc(C)nc3c(-c4ccc(Cl)cc4)c(C)nn23)CC1`, 87% (inactive). With `CCC(C(=O)Nc1cc(-c2cn3cccnc3n2)ccc1C)c1ccccc1` (configuration not stated) the figure was 91% (inactive); with `CS(=O)(=O)CCC(C(=O)Nc1cccc(C(F)(F)F)c1)N1Cc2ccccc2C1=O` (configuration not stated), 17% (active); with `COc1cc(OC)c(NC(=O)N2CCN3CCCCC3C2)cc1Cl` (configuration not stated), 75% (inactive). As to `CC1CCN(c2nc(N3CCCCC3)nc(N3CCCCC3)n2)CC1`, the survival is 62% (inactive).

With `O=C(Nc1sc2c(c1C(=O)Nc1cccc(Cl)c1)CCCC2)c1cccs1`, the survival is 159% (inactive).

Turning to `CCN(C(=O)Cn1nnc2sc(-c3ccccc3)cc2c1=O)c1cccc(C)c1`, the survival is 50% (active). For `COC(=O)c1ccc(NS(=O)(=O)c2ccc3[nH]c4c(c3c2)CCCC4)cc1`, the survival was 6% (active). `COc1ccc(C(=O)N(Cc2ccc(N(C)C)cc2)CC2CCCO2)cc1` (configuration not stated): the survival is 63% (inactive). To `Cc1ccccc1CNC(=O)CCCn1c(=O)c2cccn2c2ccccc21` belongs 68% (inactive). Turning to `Cc1cccc(Cn2c(CN3CCCC(C)C3)nc3c2c(=O)n(C)c(=O)n3C)c1` (configuration not stated), the survival is 73% (inactive).

As to `CC(=O)c1ccc(N2CCN(c3ncnc4c3nc3n4CCCC3)CC2)cc1`, the survival is 75% (inactive). Take `CCOc1ccc(-c2c(C)nn3c(C)c(C(=O)Nc4cccc(Cl)c4C)cnc23)cc1OCC`: the survival was 76% (inactive). On to `Cc1c(NC(=O)c2ccc(OC(C)C)cc2)cccc1-c1nc2ncccc2o1`, for which the survival was 47% (inactive). To `CC(=O)c1ccc(N2C(=O)N(CC(=O)c3ccc(F)cc3)c3ccccc3S2(=O)=O)cc1` belongs 102% (inactive). Regarding `Cc1cccc(COc2ccc(-c3cc(C(F)(F)F)n4nc(C)cc4n3)cc2)c1`, the survival was 9% (active).

On to `COc1ccc(C)cc1-n1c(-c2ccc(Cl)cc2)cc2c1CC(C)(C)CC2=O`, for which the survival was 86% (inactive). To `COc1ccc(-c2nc(CSCC(=O)N3CCN(c4ccccc4F)CC3)c(C)o2)cc1` belongs 35% (active). `Cc1ccc(N2CCN(S(=O)(=O)c3cc(Br)cc4c3N(C(=O)C3CC3)CC4)CC2C)cc1` (configuration not stated): the survival is 70% (inactive).

Consider `CCc1cccc(NC(=O)c2c(C)oc3ncnc(N4CCCCC4)c23)c1`, for which the survival is 54% (inactive). To `O=C(NCc1ccccc1Cl)c1ccc2nc(Cc3ccccc3)oc2c1` belongs 60% (inactive); to `Cc1ccc2nc(SCc3nc(-c4ccc(Cl)cc4)no3)[nH]c2c1`, 28% (active); to `Cc1cccc(CS(=O)(=O)c2ncc(Cl)c(C(=O)Nc3nc4ccc(F)cc4s3)n2)c1`, -1% (active). To `CCOc1ccc(CNC(=O)c2cc3c(s2)-c2ccccc2OC3)cc1` belongs 71% (inactive); to `O=C(Nc1noc2ccccc12)c1c(F)cccc1F`, 87% (inactive); to `FC(F)(F)c1cc(-c2ccccc2)nc2cc(-c3ccccc3)nn12`, 59% (inactive). Take `Cc1ccccc1CNC(=O)C(=O)NCC(c1ccco1)S(=O)(=O)c1cccs1` (configuration not stated): the survival is 70% (inactive). With `CCC(=O)Nc1nnc(S(=O)(=O)N(C)Cc2ccccc2)s1`, the survival is 87% (inactive).

Consider `CCN(CC)CCCNC(=O)c1ccc2c(c1)sc1nc(-c3ccc(C)cc3)cn12`, for which the survival was 24% (active). As for `CCOC(=O)c1ccccc1NC(=O)CSc1ncc2c(n1)-c1ccccc1N(CC)S2(=O)=O`, the survival was 83% (inactive). Turning to `CC(=O)Nc1ccc(S(=O)(=O)NCC2CCC(C(=O)NCc3ccccc3)CC2)cc1` (configuration not stated), the survival is 71% (inactive). To `O=c1[nH]c(-c2ccc(S(=O)(=O)N3CCCC3)cc2)nc2sc3c(c12)CCCC3` belongs 120% (inactive). To `COc1ccc(N2CCN(C(=O)CNC3CC3)CC2)cc1` belongs 74% (inactive); to `CCN(CC)CCCNC(=O)CSc1nc2nc(C)c(Cc3ccccc3C)c(C)n2n1`, 75% (inactive). As for `COc1ccc(OC)c2sc(N3CCN(C(=O)CCS(=O)(=O)c4ccc(F)cc4)CC3)nc12`, the survival is 94% (inactive). `COc1ccc(NC(=O)Cn2nc(-c3ccccc3)c3cnc4ccc(C)cc4c32)cc1`: the survival was 63% (inactive). Consider `COc1ccc(NC(=O)c2c(C)oc3ccc(O)c(CN4CCC(C)CC4)c23)cc1`, for which the survival was 57% (inactive). With `COc1ccccc1N(CC(=O)Nc1ccccc1C(F)(F)F)S(=O)(=O)c1ccc(C)cc1` the figure was 64% (inactive); with `Cc1ccccc1CSc1cn(CC(=O)N2CCCCC2)c2ccccc12`, 71% (active). To `CCOC(=O)c1cccc(NC(=O)CCc2c(C)nc3cc(-c4ccc(Cl)cc4)nn3c2C)c1` belongs 35% (active); to `Cc1cc(=O)[nH]c2nnc(SCc3ccc(Cl)cc3Cl)n12`, 123% (inactive). With `CCC1CCCCN1S(=O)(=O)c1cc2c(cc1C)NC(=O)CO2` (configuration not stated) the figure was 105% (inactive). For `COc1ccc(Br)cc1CNC(=O)CCSCc1ccc(C)cc1`, the survival is 81% (inactive). With `COc1ccc(S(=O)(=O)Nc2ccc(-c3cn4c(C)csc4n3)cc2)cc1` the figure was 94% (inactive); with `COc1ccc(-c2cn3nc(N4CCC(C(=O)NCc5ccc(F)cc5)CC4)sc3n2)cc1`, 88% (inactive). With `CCCCOc1ccc(C(=O)NCCc2csc(-c3ccc(OC)cc3)n2)cc1`, the survival was 108% (inactive).

Turning to `Cc1cccc(Cn2c(COc3ccc(Cl)cc3)nc3ccccc32)c1`, the survival is 59% (inactive). With `CCOC(=O)C1CCN(c2ncnc3c2nnn3C)CC1` the figure was 37% (active). With `N#CCCn1c(=O)n(CCC#N)c(=O)n(CCC#N)c1=O` the figure was 79% (inactive). As for `Cc1ccc(O)c(-c2n[nH]c3c2C(c2ccccc2F)N(Cc2ccco2)C3=O)c1` (configuration not stated), the survival is 8% (active). With `COc1ccc(S(=O)(=O)N(CCc2ccccc2)CC(N)=O)cc1` the figure was 88% (inactive). To `CCCn1c(-c2ccc(S(=O)(=O)N3CCOCC3)cc2)csc1=Nc1ccc(OCC)cc1` belongs 70% (inactive).

Turning to `CCCC(=O)Nc1nnc(SCc2cc(=O)n3ccccc3n2)s1`, the survival was 87% (inactive).

Turning to `Cc1ccc2onc(CNC(=O)Nc3cc(F)ccc3F)c2c1`, the survival is 49% (inactive). In the case of `Cc1cccc(NC(=O)c2oc3ccccc3c2NC(=O)c2cc(=O)c3cc(Cl)ccc3o2)c1`, the survival was 43% (active). For `N=C(N=Nc1c(O)n(Cc2ccccc2)c2ccccc12)SCC(=O)Nc1ccccc1`, the survival was 23% (active). To `COc1ccc(CCn2nnnc2CN2CCN(Cc3ccccc3)CC2)cc1OC` belongs 82% (inactive). With `CCC(=O)N1CCc2cc(S(=O)(=O)NC(Cc3ccccc3)C(=O)NCc3ccccc3)ccc21` (configuration not stated) the figure was 65% (inactive); with `COC(=O)c1ccc(NC(=O)CSc2nnc3c4ccccc4n(C(C)C)c3n2)cc1`, 52% (inactive).

For `CCOC(=O)c1noc2nc(C)n(CC(=O)Nc3cc(Cl)ccc3OC)c(=O)c12`, the survival was 109% (inactive).

Consider `CCOC(=O)c1ccc(NC(=O)CC2Sc3ccc(C(F)(F)F)cc3NC2=O)cc1` (configuration not stated), for which the survival is 78% (inactive). In the case of `Cc1cc(C)n(-c2nc3ccccc3nc2Nc2ccc(C(C)C)cc2)n1`, the survival is 8% (active). To `CCc1ccc2c(c1)NC(c1ccc(C)cc1)=NC(c1cccs1)=N2` belongs 68% (inactive); to `Cc1cc(C)cc(NC(=O)N2CCC(CN3CCc4ccccc4C3)CC2)c1`, 72% (inactive). To `CC(C(=O)Nc1ccc(F)c(Cl)c1)N1Cc2ccccc2C1=O` (configuration not stated) belongs 8% (active); to `O=C(NCCc1ccc(F)cc1)C(=O)NCC(c1ccc2c(c1)OCO2)N1CCOCC1` (configuration not stated), 74% (inactive); to `Cc1cccc(N2CCN(S(=O)(=O)c3ccc4oc(=O)c5ncn(C)c5c4c3)CC2)c1C`, 77% (inactive). To `Cc1nn2c(=O)cc(COC(=O)c3cccc(NC(=O)c4ccc(C(C)(C)C)cc4)c3)nc2s1` belongs 85% (inactive); to `COc1ccc(C(=O)N(Cc2ccc(C(C)C)cc2)C2CCS(=O)(=O)C2)cc1` (configuration not stated), 62% (inactive); to `CCC(C(=O)Nc1cccc(C#N)c1)n1c(=O)c(-c2ccccc2NC(C)=O)nc2ccccc21` (configuration not stated), 100% (inactive). Turning to `COc1ccc(CCNc2nc(-c3ccc(F)cc3)cc(C(F)(F)F)n2)cc1OC`, the survival was 109% (inactive). To `CC(=O)c1ccc(NC(=O)c2cc(C3CC3)nc3c2c(C)nn3-c2ccc(C)cc2)cc1` belongs 46% (active). With `Cc1ccc(S(=O)(=O)NC2CCCCC2)c2nsnc12` the figure was 78% (inactive); with `COc1ccc(-c2nc3ccccc3o2)cc1N`, 72% (inactive).

(Values after PubChem BioAssay AID463173 (ICCB-Longwood Screening Facility, Harvard Medical School, 2010).)
